The target of test [1] is Death-associated protein kinase 1 (Homo sapiens) (UniProt P53355). The note with it: at 10 µM.
For test [2], the target named is Death-associated protein kinase 2 (Homo sapiens) (UniProt Q9UIK4). The note with it: at 1 µM.
For test [3] the target is unchanged. The note with it: at 10 µM.
In test [4] the target is T1, Serine/threonine-protein kinase DCLK2 (Homo sapiens) (UniProt Q8N568).
T1 sequence (whole entry): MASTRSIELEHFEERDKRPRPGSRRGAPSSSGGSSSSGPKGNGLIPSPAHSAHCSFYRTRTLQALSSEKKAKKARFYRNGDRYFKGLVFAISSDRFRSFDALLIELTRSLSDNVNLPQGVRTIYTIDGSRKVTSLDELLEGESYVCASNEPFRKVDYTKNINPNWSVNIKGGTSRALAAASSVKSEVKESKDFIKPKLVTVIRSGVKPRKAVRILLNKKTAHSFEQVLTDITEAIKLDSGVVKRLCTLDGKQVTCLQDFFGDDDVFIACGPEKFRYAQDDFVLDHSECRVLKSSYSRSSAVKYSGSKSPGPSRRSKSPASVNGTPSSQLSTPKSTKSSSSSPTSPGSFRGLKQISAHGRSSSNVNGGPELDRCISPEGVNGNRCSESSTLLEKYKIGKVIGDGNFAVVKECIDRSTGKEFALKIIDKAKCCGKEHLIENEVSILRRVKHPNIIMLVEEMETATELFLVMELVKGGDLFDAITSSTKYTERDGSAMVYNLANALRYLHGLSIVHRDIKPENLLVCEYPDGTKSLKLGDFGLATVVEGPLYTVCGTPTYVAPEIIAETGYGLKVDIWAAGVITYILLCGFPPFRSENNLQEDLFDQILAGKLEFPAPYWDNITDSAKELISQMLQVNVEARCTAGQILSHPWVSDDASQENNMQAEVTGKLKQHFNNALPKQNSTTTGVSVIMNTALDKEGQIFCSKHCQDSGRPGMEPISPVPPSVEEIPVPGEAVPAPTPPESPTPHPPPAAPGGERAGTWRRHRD
The conditions noted are these: at 1 µM.

For test [5], the target named is T1, Serine/threonine-protein kinase DCLK2 (Homo sapiens). The note with it: at 10 µM.
For test [6], the target named is T2, Discoidin domain-containing receptor 2 (Homo sapiens) (UniProt Q16832).
T2 sequence (whole entry): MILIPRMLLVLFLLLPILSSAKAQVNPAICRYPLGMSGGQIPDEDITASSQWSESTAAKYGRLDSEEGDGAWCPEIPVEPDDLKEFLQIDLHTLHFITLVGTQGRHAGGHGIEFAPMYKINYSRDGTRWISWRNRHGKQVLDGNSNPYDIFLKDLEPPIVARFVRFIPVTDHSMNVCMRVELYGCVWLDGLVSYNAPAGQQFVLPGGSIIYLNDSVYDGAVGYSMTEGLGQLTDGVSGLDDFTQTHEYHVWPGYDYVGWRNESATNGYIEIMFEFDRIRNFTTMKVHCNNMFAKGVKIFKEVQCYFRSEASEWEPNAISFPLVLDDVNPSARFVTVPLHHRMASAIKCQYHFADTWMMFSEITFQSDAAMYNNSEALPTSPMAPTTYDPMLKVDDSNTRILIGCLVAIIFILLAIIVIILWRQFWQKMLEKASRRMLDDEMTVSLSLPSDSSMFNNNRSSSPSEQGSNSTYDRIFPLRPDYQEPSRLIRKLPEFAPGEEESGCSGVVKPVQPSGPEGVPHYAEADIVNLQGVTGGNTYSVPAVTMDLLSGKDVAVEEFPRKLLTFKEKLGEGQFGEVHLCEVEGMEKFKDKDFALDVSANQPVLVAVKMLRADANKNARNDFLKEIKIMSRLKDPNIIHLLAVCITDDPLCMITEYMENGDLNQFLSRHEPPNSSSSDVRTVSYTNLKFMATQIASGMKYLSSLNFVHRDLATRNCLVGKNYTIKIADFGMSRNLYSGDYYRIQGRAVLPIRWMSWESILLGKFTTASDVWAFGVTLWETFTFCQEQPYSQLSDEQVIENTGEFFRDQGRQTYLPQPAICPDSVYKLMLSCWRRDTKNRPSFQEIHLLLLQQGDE
The note with it: at 1 µM.

Test [7] concerns the target T2, Discoidin domain-containing receptor 2 (Homo sapiens). The conditions noted are these: at 10 µM.
The target in test [8] is T3, Myotonin-protein kinase (Homo sapiens) (UniProt Q09013).
T3 sequence (whole entry): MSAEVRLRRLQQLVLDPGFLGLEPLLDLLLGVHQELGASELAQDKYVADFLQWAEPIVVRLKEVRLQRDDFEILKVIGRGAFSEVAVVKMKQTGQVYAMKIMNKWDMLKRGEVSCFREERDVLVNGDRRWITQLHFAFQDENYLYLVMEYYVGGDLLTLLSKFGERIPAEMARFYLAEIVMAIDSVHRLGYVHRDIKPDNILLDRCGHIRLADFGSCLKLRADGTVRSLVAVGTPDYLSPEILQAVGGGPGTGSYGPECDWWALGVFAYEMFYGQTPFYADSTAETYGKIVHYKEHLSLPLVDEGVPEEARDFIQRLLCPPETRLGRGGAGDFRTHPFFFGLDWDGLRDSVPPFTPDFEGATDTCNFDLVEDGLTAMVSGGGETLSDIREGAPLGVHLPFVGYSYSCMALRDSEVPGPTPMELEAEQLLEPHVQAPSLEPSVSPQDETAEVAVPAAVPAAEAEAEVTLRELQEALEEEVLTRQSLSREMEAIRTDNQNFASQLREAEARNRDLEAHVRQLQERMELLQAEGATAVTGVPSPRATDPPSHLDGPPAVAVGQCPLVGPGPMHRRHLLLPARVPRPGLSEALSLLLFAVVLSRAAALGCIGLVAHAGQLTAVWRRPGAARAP
The conditions noted are these: at 1 µM.

The target of test [9] is T3, Myotonin-protein kinase (Homo sapiens). The conditions noted are these: at 10 µM.
In test [10] the target is T4, Serine/threonine-protein kinase 17A (Homo sapiens) (UniProt Q9UEE5).
T4 sequence (whole entry): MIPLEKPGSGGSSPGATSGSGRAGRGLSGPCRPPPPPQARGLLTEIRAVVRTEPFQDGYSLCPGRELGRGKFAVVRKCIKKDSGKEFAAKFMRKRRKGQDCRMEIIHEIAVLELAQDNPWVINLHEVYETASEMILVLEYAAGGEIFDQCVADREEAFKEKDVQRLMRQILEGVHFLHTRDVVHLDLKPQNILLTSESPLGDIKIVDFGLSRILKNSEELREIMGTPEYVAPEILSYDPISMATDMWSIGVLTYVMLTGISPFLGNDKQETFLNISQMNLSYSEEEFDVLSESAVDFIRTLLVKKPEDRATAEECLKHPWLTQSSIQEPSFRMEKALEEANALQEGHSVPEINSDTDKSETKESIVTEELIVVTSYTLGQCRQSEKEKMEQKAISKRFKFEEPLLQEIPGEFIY
The conditions noted are these: at 1 µM.

In test [11] the target is T4, Serine/threonine-protein kinase 17A (Homo sapiens). The conditions noted are these: at 10 µM.
In test [12] the target is T5, Dual specificity tyrosine-phosphorylation-regulated kinase 2 (Homo sapiens) (UniProt Q92630).
T5 sequence (whole entry): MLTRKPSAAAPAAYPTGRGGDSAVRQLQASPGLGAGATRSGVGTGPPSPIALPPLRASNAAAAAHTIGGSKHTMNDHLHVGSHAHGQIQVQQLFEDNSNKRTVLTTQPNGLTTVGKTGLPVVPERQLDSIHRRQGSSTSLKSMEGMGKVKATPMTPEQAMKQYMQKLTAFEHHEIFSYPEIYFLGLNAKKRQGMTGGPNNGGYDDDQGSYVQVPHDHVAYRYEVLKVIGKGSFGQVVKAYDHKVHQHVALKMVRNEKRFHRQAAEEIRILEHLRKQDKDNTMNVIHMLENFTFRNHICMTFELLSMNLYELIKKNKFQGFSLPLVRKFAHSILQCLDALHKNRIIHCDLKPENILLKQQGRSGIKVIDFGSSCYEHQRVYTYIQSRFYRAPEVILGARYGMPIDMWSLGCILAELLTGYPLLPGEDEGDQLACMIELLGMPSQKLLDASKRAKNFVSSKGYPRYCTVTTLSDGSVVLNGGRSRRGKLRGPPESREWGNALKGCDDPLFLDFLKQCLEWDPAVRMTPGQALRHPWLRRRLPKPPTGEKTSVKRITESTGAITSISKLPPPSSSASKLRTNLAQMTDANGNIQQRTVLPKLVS
The conditions noted are these: at 1 µM.

Test [13] has as its target T5, Dual specificity tyrosine-phosphorylation-regulated kinase 2 (Homo sapiens). The note with it: at 10 µM.
The target in test [14] is T6, Ephrin type-A receptor 1 (Homo sapiens) (UniProt P21709).
T6 sequence (whole entry): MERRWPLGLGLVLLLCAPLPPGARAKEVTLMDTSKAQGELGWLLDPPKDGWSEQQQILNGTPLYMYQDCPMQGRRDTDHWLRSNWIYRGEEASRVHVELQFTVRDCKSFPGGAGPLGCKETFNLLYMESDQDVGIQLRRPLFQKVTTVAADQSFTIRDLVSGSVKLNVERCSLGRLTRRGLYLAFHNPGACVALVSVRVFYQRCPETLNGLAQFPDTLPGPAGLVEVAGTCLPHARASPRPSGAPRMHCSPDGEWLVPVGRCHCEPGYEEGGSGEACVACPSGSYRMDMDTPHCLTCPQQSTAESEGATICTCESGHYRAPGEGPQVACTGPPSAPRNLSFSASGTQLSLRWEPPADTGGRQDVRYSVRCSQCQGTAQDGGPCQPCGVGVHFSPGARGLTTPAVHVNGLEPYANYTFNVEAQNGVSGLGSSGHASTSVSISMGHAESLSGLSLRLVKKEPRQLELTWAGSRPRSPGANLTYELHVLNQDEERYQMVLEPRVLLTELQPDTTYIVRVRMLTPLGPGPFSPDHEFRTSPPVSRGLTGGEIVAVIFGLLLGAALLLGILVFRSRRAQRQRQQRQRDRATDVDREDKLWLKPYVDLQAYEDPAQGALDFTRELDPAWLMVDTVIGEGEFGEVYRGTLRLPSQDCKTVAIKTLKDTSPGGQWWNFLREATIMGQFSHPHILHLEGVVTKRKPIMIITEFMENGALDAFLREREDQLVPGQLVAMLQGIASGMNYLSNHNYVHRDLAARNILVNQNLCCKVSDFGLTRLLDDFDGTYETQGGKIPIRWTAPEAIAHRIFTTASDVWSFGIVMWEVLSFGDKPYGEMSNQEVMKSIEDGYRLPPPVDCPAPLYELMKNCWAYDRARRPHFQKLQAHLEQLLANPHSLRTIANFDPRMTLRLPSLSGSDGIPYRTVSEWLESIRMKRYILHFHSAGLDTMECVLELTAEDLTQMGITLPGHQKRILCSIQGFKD
The conditions noted are these: at 1 µM.

Test [15] deals with T6, Ephrin type-A receptor 1 (Homo sapiens). The conditions noted are these: at 10 µM.
Test [16] concerns the target Ephrin type-A receptor 2 (Homo sapiens) (UniProt P29317). The note with it: at 1 µM.
Test [17] shares this target. The conditions noted are these: at 10 µM.
Test [18] deals with T7, Ephrin type-A receptor 3 (Homo sapiens) (UniProt P29320).
T7 sequence (whole entry): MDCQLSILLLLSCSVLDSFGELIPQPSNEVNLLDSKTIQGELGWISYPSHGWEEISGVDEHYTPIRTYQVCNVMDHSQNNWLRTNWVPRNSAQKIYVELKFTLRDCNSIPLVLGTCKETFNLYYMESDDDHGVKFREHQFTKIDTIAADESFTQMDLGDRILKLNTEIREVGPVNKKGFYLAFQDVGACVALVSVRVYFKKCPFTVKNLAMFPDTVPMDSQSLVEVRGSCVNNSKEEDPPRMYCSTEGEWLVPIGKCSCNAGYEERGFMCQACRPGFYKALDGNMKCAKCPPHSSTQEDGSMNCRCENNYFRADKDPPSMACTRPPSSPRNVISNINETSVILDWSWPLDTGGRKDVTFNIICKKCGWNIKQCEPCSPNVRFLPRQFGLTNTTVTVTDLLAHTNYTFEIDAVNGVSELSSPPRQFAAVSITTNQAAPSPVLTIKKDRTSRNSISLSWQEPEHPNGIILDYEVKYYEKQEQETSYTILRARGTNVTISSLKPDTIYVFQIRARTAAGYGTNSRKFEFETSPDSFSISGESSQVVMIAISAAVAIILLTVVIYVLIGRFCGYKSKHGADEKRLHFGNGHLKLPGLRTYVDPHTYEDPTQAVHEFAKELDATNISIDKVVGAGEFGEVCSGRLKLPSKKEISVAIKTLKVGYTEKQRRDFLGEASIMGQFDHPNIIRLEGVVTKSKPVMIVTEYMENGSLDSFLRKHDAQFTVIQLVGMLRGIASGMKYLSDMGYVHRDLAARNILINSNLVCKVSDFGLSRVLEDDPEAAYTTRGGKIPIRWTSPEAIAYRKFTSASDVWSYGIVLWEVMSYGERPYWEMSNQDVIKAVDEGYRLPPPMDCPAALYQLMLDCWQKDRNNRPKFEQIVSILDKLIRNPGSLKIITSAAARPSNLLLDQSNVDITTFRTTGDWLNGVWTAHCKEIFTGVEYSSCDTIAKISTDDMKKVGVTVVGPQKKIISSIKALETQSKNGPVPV
The conditions noted are these: at 1 µM.

What is called residual activity is the signal under treatment as a percentage of the control signal.

Chain of Death-associated protein kinase 2 (Homo sapiens) (Q9UIK4 whole entry, looked up): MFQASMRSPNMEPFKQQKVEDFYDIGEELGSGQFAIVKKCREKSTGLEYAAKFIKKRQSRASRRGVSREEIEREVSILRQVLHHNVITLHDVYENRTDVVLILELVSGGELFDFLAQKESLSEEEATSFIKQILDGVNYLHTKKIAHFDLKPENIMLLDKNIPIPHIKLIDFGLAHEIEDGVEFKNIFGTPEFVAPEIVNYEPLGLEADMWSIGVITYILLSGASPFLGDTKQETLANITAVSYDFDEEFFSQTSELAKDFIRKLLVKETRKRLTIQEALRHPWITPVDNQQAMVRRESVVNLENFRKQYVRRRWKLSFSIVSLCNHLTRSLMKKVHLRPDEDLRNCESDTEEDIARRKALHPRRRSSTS
Chain of Ephrin type-A receptor 2 (Homo sapiens) (P29317 whole entry): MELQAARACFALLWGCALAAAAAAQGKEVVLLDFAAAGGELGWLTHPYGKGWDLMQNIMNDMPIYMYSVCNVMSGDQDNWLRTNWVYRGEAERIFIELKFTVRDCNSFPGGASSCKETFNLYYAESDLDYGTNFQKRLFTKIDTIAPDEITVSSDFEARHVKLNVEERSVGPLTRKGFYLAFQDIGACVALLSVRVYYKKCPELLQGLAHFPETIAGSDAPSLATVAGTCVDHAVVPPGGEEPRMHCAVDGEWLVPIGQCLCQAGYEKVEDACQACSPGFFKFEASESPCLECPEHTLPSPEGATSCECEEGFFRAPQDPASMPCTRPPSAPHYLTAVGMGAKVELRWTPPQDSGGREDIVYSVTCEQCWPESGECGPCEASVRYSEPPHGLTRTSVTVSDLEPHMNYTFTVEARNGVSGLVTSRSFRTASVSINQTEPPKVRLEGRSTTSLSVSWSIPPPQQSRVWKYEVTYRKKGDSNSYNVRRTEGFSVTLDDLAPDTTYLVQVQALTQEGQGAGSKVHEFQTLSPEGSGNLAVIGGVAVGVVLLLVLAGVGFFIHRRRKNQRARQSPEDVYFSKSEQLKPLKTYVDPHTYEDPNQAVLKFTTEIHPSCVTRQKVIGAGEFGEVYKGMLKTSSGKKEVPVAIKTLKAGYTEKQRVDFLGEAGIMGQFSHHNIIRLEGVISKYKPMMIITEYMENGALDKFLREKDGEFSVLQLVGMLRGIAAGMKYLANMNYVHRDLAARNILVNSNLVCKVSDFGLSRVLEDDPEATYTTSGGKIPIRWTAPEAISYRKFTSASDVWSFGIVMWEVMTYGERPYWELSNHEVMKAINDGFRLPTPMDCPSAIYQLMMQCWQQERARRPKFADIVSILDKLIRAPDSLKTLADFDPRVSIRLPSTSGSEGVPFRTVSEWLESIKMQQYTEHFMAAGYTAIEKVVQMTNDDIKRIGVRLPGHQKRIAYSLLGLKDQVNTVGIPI
Chain of Death-associated protein kinase 1 (Homo sapiens) (P53355 whole entry, looked up): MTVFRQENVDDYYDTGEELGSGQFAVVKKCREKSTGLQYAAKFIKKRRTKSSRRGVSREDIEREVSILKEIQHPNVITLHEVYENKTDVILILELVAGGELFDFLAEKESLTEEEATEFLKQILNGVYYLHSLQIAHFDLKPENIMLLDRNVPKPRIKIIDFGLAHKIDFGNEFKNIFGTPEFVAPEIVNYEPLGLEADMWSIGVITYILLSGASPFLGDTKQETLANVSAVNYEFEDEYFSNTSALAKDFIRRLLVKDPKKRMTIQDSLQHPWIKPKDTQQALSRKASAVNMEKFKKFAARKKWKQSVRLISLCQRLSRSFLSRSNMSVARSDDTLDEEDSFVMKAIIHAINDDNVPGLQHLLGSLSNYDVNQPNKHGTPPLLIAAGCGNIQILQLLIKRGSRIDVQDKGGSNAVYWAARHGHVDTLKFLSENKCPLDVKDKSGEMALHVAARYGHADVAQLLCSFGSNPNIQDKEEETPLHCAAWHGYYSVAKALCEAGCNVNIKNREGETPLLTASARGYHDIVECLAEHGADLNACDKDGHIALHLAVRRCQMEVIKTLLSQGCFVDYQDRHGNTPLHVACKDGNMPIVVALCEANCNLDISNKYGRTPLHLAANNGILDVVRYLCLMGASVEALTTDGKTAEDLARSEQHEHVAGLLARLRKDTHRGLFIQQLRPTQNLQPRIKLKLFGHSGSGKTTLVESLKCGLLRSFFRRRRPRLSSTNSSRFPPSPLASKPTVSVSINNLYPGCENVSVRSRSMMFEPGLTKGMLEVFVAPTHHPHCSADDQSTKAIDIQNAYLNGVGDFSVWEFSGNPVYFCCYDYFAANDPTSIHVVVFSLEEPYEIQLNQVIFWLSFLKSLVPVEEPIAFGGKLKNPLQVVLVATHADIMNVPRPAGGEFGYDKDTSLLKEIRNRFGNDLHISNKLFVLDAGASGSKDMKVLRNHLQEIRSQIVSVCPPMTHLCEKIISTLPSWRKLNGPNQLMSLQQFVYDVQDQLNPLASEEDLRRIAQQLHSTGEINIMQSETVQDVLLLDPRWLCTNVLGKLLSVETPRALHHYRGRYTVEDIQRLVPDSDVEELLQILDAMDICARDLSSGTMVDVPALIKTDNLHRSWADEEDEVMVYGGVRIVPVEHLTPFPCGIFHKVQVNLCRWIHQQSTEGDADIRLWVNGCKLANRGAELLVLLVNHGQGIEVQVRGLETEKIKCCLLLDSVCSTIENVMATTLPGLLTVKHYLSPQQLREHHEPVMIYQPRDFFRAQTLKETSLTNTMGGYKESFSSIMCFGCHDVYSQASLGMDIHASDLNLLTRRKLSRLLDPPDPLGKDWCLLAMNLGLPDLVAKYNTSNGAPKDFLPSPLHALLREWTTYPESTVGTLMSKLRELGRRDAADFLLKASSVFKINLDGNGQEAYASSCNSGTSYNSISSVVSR

Regarding `O=Nc1c(-c2c(O)[nH]c3ccccc23)[nH]c2ccccc12`, the residual activity in [1] worked out at 67%; in test [2] it was 73%; in test [3], 23%; in [4], 119%; in [5], 74%; in test [6], 94%. Besides, the residual activity in test [7] amounted to 87%; in test [8], 109%; in test [9] it was 83%; in [10], 6%; in test [11], 4%; in test [12] it was 79%. Moreover, the residual activity was 20% in test [13]; 55% in test [14]; 61% in [15]; 61% in test [16]; 16% in test [17]; 58% in [18].

Take `O=C1c2ccccc2-[n+]2ccc3c([nH]c4ccccc43)c21`: the residual activity in test [1] amounted to 84%; in test [2], 95%; in test [3] it was 96%; in [4], 105%; in test [5], 94%; in test [6] it was 78%. The residual activity in test [7] worked out at 84%; in test [8], 101%; in test [9], 80%; in [10], 104%; in [11] it was 114%; in test [12], 99%. Besides, the residual activity came to 92% in test [13]; 78% in [14]; 91% in test [15]; 89% in [16]; 101% in test [17]; 89% in [18].

(Values after ChEMBL document CHEMBL2218924, “A broad activity screen in support of a chemogenomic map for kinase signalling research and drug discovery” (Biochem J, 2013).)
